Sampled rows, rich in hits. Any-hit rate of the full collection: about 19%.
HT1080 IDH1KD tx = HT-1080 IDH1 knockdown cell toxicity (counter line); HT-1080 IDH1 knockdown viability, ATP luminescence, 48 h; 2% of 360,000 active; AID 686971; Potency, µM (series often up to 46.1 µM), for the others: at the highest dose activity, negative = toxicity, hits mostly cytotoxic;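 also: 0% = DMSO wells and -100% = cell-free medium wells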
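HT-1080-IDH1KD cells (IDH1 knocked down), 750/well in RPMI with 5% FBS, treated with compound 48 h at 37 degrees C. Viability by CellTiter-Glo luminescence, normalised to DMSO and no-cell wells; concentration-response curves classed.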
KB-V1 cytotox = kills drug-selected multidrug resistant KB-V1 cells. 3.4% of 400,000 active. Potency, µM (doses to about 46.1 µM), actives largely listed as cytotoxic. KB-V1 MDR cells viability, CellTiter-Glo, 72 h. AID 1347076; also: nearly all actives have a fitted effect of over 60% in size
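Luminescent ATP read-out (CellTiter-Glo, 10 min) measures survival of drug-selected KB-V1 MDR cells after 72 h, 37 degrees C compound exposure. Medium: phenol-red-free DMEM, 10% FBS. Values from fitted concentration-response curves.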
DT40 TDP1 no CPT = qHTS for Inhibitors of human tyrosyl-DNA phosphodiesterase 1 (TDP1): qHTS in cells in absence of CPT; 15% of 420,000 active; DT40 Tdp1-/- hTDP1 cells, no CPT, ATP luminescence, 48 h; Potency, µM (top dose mostly 46.2 µM), for the others: at the top dose activity change, negative = growth inhibition, hits mostly inhibitors; also: nearly all actives have a fitted effect of over 55% in size
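Cells were dispensed at 400 per well, compounds added by pin tool, plates incubated ≥48 hr at 37 °C, then CellTiter-Glo added for 30 min at room temperature before luminescence reading. Line: DT40 Tdp1-/- complemented with hTDP1; camptothecin omitted.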
HT1080NT lethal = kills 2HG-producing HT-1080-NT fibrosarcoma cells | Potency, µM (top dose mostly 46.1 µM), inactives show at the top dose activity, negative = less viability, most hits filed as cytotoxic | HT-1080-NT fibrosarcoma viability, CellTiter-Glo ATP luminescence, 48 h | 1.6% of 360,000 active;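 also: NT is the 2HG producing partner of a matched IDH1 knockdown line; 0% = DMSO-treated cells and -100% = media-only wells without cells; nearly all actives have a fitted effect of over 55% in size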
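750 cells/well, RPMI + 5% FBS; 2 h settle, compound pin-transfer, 48 h at 37 degrees C. CellTiter-Glo 10 min RT, luminescence. Normalized to DMSO and media-only wells.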
KB-3-1 cytotox = kills parental KB-3-1 adenocarcinoma cells; KB-3-1 viability, CellTiter-Glo ATP luminescence, 72 h; Potency, µM (titrated, usually from 46.1 µM), most hits filed as cytotoxic; 1.4% of 400,000 active; AID 1347075; also: nearly all actives have a fitted effect of over 60% in size
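Parental KB-3-1 viability, qHTS format: 72 h compound exposure, 37 °C; CellTiter-Glo; media-only wells and DMSO plates as controls; concentration-effect fits on corrected data.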
DT40 TDP1 CPT = growth inhibition of DT40 Tdp1-/-;hTDP1 cells with camptothecin (screen for TDP1 inhibitors); chicken DT40 Tdp1-/-;hTDP1 cells + 20 nM CPT, ATP luminescence, 48 h; Potency, µM (titrated, usually from 46.2 µM), for inactives: at the top dose activity change, negative = growth inhibition, actives largely listed as inhibitors; 12% of 420,000 active; AID 686979; also: nearly all actives have a fitted effect of over 55% in size
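Cell growth measured by CellTiter-Glo luminescence after a minimum 48 h, 37 C compound exposure with 20 nM CPT in Tdp1-knockout DT40 cells stably expressing hTDP1, seeded 400/well; qHTS titration format.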
Starred values were filed as active, the others as inactive. Calls follow the shape of the dose curve; as a rule, active = well fitted curve in the direction sought with a large enough effect; inconclusive = small, poorly fitted or top-dose-only effect, or another doubt; inactive = no such curve, though single readings can be large; an effect the other way counts as inactive or inconclusive. Unless noted, % is scaled to controls: 0 for no effect and ±100 for the full control effect; potency is read from the fitted curve at half-maximal effect.

For COc1cc(C2C(=O)N(C3CCCCC3)CC(=O)N2CCc2ccccc2)ccc1OC(C)C (stereo not drawn) the results were DT40 TDP1 no CPT -28% and DT40 TDP1 CPT -25%.
COc1cc(-c2nc(SCC(=O)Nc3ccc(C)cc3)c(-c3ccc(F)cc3)[nH]2)cc(OC)c1OC was read as DT40 TDP1 no CPT 15µM* and DT40 TDP1 CPT inconclusive.
For CCOc1ccccc1C1c2[nH]c3ccccc3c2C[C@H]2C(=O)N(C3CCN(Cc4ccccc4)CC3)CC(=O)N12 (stereo partly drawn) the results were HT1080 IDH1KD tx inconclusive, KB-V1 cytotox inactive, DT40 TDP1 no CPT 16µM*, HT1080NT lethal inconclusive, KB-3-1 cytotox inactive and DT40 TDP1 CPT 5.8µM*.
CCN(C(=O)c1cn(C)c(=O)c2ccccc12)c1cccc(C)c1 was read as KB-V1 cytotox inconclusive, DT40 TDP1 no CPT inconclusive, KB-3-1 cytotox inactive and DT40 TDP1 CPT -30%.
`COc1ccc(CC2(CO)CCN(Cc3ccc4c(c3)CCO4)CC2)cc1` gave HT1080 IDH1KD tx 21µM*, KB-V1 cytotox inconclusive, DT40 TDP1 no CPT -28%, HT1080NT lethal inconclusive, KB-3-1 cytotox inactive and DT40 TDP1 CPT -13%.
COc1ccc(NC(=O)c2cc3c(COC(C)=O)cnc(C)c3oc2=Nc2cccc(C(=O)O)c2)c(OC)c1 was read as HT1080 IDH1KD tx 9%, KB-V1 cytotox inactive, DT40 TDP1 no CPT 26µM*, HT1080NT lethal 9%, KB-3-1 cytotox inactive and DT40 TDP1 CPT -23%.
Screening COc1ccc(CNC(=O)C2CCN(C(=O)c3csc(Nc4ccc(C)cc4)n3)CC2)cc1 returned HT1080 IDH1KD tx -20%, KB-V1 cytotox inconclusive, DT40 TDP1 no CPT inconclusive, HT1080NT lethal -14%, KB-3-1 cytotox inactive and DT40 TDP1 CPT inconclusive.
COc1cc(NC(=O)CN2C(=O)NC(CC(C)C)C2=O)cc(OC)c1OC (stereo not drawn) was read as HT1080 IDH1KD tx -5%, KB-V1 cytotox inactive, DT40 TDP1 no CPT 5%, HT1080NT lethal 18%, KB-3-1 cytotox inactive and DT40 TDP1 CPT 4%.
Screening COc1ccc(C(=O)NC23CC4CC(CC(C4)C2)C3)cc1 returned HT1080 IDH1KD tx 2%, KB-V1 cytotox inactive, DT40 TDP1 no CPT -10%, HT1080NT lethal 1%, KB-3-1 cytotox inconclusive and DT40 TDP1 CPT -3%.
Screening CC1(C)NC(=O)N(CCCCOc2ccc3ccccc3c2Cl)C1=O returned HT1080 IDH1KD tx 10µM*, KB-V1 cytotox 21µM*, DT40 TDP1 no CPT -23%, HT1080NT lethal inconclusive, KB-3-1 cytotox inconclusive and DT40 TDP1 CPT inconclusive.
For CCOc1ccc2nnc(-c3ccc(Br)cc3)n2n1 the results were HT1080 IDH1KD tx -1%, KB-V1 cytotox inconclusive, DT40 TDP1 no CPT 15µM*, HT1080NT lethal 6%, KB-3-1 cytotox inactive and DT40 TDP1 CPT inconclusive.
Screening N#Cc1c(N)oc(-c2ccccc2)c1-c1ccccc1 returned HT1080 IDH1KD tx 1%, KB-V1 cytotox inactive, DT40 TDP1 no CPT -13%, HT1080NT lethal 0%, KB-3-1 cytotox inactive and DT40 TDP1 CPT -6%.
Screening CC1(C)C[C@@H]2C[C@@](C)(CN2C(=O)c2cc(COc3cccc(C(F)(F)F)c3)on2)C1 returned HT1080 IDH1KD tx -30%, KB-V1 cytotox inconclusive, DT40 TDP1 no CPT 18µM*, HT1080NT lethal -29%, KB-3-1 cytotox inconclusive and DT40 TDP1 CPT inconclusive.
For CCOC(=O)c1ccc2ncc(C(=O)OCC)c(NCCN3CCOCC3)c2c1 the results were HT1080 IDH1KD tx 9%, KB-V1 cytotox inactive, DT40 TDP1 no CPT inconclusive, HT1080NT lethal 5%, KB-3-1 cytotox inactive and DT40 TDP1 CPT inconclusive.
Screening Cc1c(NC(=O)CN2C(=O)NC(C)(c3ccc(Cl)cc3)C2=O)c(=O)n(-c2ccccc2)n1C (stereo not drawn) returned HT1080 IDH1KD tx -7%, KB-V1 cytotox inconclusive, DT40 TDP1 no CPT -2%, HT1080NT lethal 4%, KB-3-1 cytotox inactive and DT40 TDP1 CPT 5%.

Screening results (PubChem)
